# Assay outcomes from PubChem BioAssay.
# Compounds with a hit are over-represented: about 1.5% of the library has one in this group of screens.
# Nrf2 activator: Nrf2 pathway activation | AREc32 ARE-luciferase reporter (MCF7-derived line), luminescence, 24 h | Potency, µM (top dose mostly 46.1 µM), actives largely listed as activators | 410,000 tested, 0.31% active; further: nearly all actives have a fitted effect of over 65% in size
#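 AREc32 cells carrying an ARE-driven firefly luciferase reporter were seeded at 1000 cells/well in OPTI-MEM with 5% FBS, then exposed to compound for 24 hr at 37 deg C. Luminescence was read with Steady-Glo after 30 min at RT.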
# uPA generation: inhibitors of cell surface uPA generation; AID 540303; Potency, µM (doses to about 38.3 µM), actives largely listed as inhibitors; 330,000 tested, 0.31% active; cell surface uPA generation assay, qHTS; active means well fitted inhibition curve with a large enough effect; inconclusive means small, poorly fitted or top-dose-only effect; inactive means no such curve, though single readings can be large or run the other way; tested in mouse RAW 264.7 cells; further: nearly all actives have a fitted effect of over 55% in size
# IL-2 act: IL-2 activation; IL-2 activation reporter assay, cell-based qHTS; stimulated with anti-CD3/CD4/CD28 beads; in transgenic mouse T cells; activation, % (series mostly up to about 46 µM); 360,000 tested, 0.065% active; AID 652025; in the data active means activation above about 50%; inconclusive means mostly about 30% to 49%
#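 Unstimulated transgenic mouse T cells preincubated 60 min with compound, then stimulated with anti-CD3/anti-CD4-coated beads plus anti-CD28 for 18 h at 37 degrees C. IL-2 response read as EGFP and DsRed fluorescence by plate cytometry.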
# 12-LOX inh: inhibitors of human 12S-lipoxygenase ALOX12. 580,000 tested, 1.1% active. AID 1671190. P18054. purified 12hLO, xylenol orange hydroperoxide absorbance. Potency, µM (series often up to 108 µM), most hits filed as inhibitors
# Target sequence (P18054 whole entry, looked up): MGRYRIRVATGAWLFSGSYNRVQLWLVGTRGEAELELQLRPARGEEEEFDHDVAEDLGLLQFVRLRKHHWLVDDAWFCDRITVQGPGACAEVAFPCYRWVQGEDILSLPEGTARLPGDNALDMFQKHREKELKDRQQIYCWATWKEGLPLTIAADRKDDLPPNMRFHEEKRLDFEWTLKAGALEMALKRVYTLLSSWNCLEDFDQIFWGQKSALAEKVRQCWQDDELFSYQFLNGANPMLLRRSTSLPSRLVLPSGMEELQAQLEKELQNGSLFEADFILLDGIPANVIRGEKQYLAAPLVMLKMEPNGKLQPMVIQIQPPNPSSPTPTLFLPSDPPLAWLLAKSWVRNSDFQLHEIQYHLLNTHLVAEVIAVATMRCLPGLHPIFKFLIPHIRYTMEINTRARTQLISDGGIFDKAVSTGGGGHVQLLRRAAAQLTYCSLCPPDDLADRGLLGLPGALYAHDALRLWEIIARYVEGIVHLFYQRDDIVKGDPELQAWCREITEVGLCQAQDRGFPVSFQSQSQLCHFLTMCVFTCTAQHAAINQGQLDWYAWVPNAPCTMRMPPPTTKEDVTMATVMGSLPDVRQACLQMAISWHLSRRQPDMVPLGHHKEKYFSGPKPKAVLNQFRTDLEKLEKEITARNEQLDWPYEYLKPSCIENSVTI
#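 Hydroperoxide product was detected by ferrous iron/xylenol orange as the 573 to 405 nm absorbance ratio. Arachidonic acid at 40 uM (final) was turned over for 30 min at room temperature by 150 nM human 12hLO, pH 7.0 Hepes buffer, after 15 min compound preincubation.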
# a7 integrin act: integrin-mediated muscular dystrophy alleviation activation; alpha7betagal myoblasts, beta-gal FDG fluorescence, 48 h; Potency, µM (titrated, usually from 38.3 µM), usual class: activators; 350,000 tested, 0.064% active; AID 624291; further: nearly all actives have a fitted effect of over 60% in size
#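 Alpha7betagal+/- myoblasts (passage 13) were plated 16-24 hr, then exposed to compounds (1:260 dilution of DMSO stock) for 48 hours at 37C. After MPER lysis, β-galactosidase reporter activity was read as FDG fluorescence (ex 480/em 540) after 30 minutes.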
# Hits are given with their value; - = inactive; ? = inconclusive; . = no result given; ! = not active in a repeat; [ ] = remark or other dose. Unless noted, the call rests on the fitted dose curve; in most records, active means well fitted curve in the direction sought with a large enough effect; inconclusive means small, poorly fitted or top-dose-only effect, or another doubt; inactive means no such curve, though single readings can be large; an effect the other way counts as inactive or inconclusive.
SMILES,Nrf2 activator,uPA generation,IL-2 act,12-LOX inh,a7 integrin act
CC(=O)Nc1ccccc1-c1c(C)nn2c1N(CCCc1ccccc1)CCC2,.,.,.,16µM,.
COc1cc(OC)c2c(-c3cccc(-c4ccoc4)c3)cc(=O)oc2c1,?,10µM,-,?,-
S=C(NCCc1ccccc1)N/N=C/c1ccccc1Br,.,.,.,35µM,.
O=C(Cc1cccc2ccccc12)Nc1ccccc1C(=O)O,-,-,-,-,?
Cc1ccc(-c2noc(CNC(=O)Nc3ccccc3)n2)cc1,.,.,.,-,.
NC(=O)C(NC(=O)c1cccc(Oc2cccc(C(F)(F)F)c2)c1)C(N)=O,.,.,.,-,.
O=C(O)CCC(=O)N[C@H]1CO[C@H]2[C@@H]1OC[C@@H]2Nc1nccc(-c2ccco2)n1,.,.,.,-,.
Cc1ccnc(NC(=O)c2cc(-c3ccc(C)o3)nc3ccccc23)c1,.,.,.,10µM,.
CCN(CC)S(=O)(=O)c1cc(C(=O)Nc2ncn(Cc3ccccc3)n2)c(Cl)cc1Cl,.,.,.,-,.
C=CCNC(=O)C(C#N)c1nc2ccccc2nc1N1CCC(C(=O)OCC)CC1 (configuration not stated),.,.,.,-,.
Cc1ccc2c(c1C)NC(C)CC2C (configuration not stated),-,-,-,4.5µM!,-
C=CCn1c(C)cc(-c2csc(NC(=O)CCc3nc4ccccc4c(=O)[nH]3)n2)c1C,-,-,-,-,-
Cc1ccc(-n2cccc2/C=C2/NC(=O)N(CC(=O)Nc3cccc(C)c3)C2=O)cc1,-,-,-,?,-
CN(C)c1ccc(C(C[N+](=O)[O-])c2c(N)n(C)c(=O)n(C)c2=O)c(F)c1C#N (configuration not stated),?,?,-,.,-
CCS(=O)(=O)NCCC(c1ccccc1)c1ccccc1,.,.,.,-,.
O=C(CSc1nc2cc([N+](=O)[O-])ccc2o1)Nc1ccc(Cl)cc1,.,.,.,22.4µM,.
Cn1nnc(NC(=S)NC(=O)c2cc3ccccc3o2)n1,-,-,-,2.51µM,-
CN1CCN(c2ccc(NC(=O)c3ccc(-c4ccc(Br)cc4)o3)cc2)CC1,-,-,-,50.1µM,-
CCCCCNC(=O)Cc1csc2nc(C)c(-c3cc(C)n(-c4cccc(C)c4)n3)c(=O)n12,.,.,.,-,.
CCOC(=O)c1csc(-c2ccc(OC)c(OC)c2)n1,-,-,-,-,?
Cc1ccccc1C(=O)Nc1nc(-c2cc3ccccc3oc2=O)cs1,.,.,.,-,.
CCc1ccc(/C=C/C(=O)c2cc(Br)ccc(=O)c2O)cc1,?,-,-,?,-
O=C(CSc1nnc(-c2ccco2)c(-c2ccco2)n1)c1ccccc1,?,-,-,28µM,-
CCC(C)Sc1cc(-c2nc3ccc(C)cn3c2NCc2ccccc2)ccc1OC (configuration not stated),-,4.5µM,-,-,-
CCOC(=O)C1=C(NC(=S)NC(=O)c2ccccc2)c2ccccc2CC1(C)CC (configuration not stated),-,-,-,15.8µM,-
SMILES,Nrf2 activator,uPA generation,IL-2 act,12-LOX inh,a7 integrin act
Cc1cccc(C(=O)NC(=S)Nc2ccccc2C(=O)O)c1,-,-,-,40µM,-
CC1C/C(=C/c2ccncc2)C(=O)/C(=C/c2ccncc2)C1 (configuration not stated),-,3.5µM,-,-,-
CC(C)CCN(CCC(=O)NCCc1ccccc1)C(=O)c1ccoc1,.,.,.,-,.
Cn1c2ccccc2c2cc(/C=N/NC(=O)c3cc(O)ccc3O)ccc21,-,-,-,35.5µM,-
O=C(O)CNc1ccc(S(=O)(=O)C(F)(F)F)cc1[N+](=O)[O-],-,-,-,3.98µM,-
Fc1cccc(C[n+]2csc3ccccc32)c1,-,-,-,18µM,-
S=C(NCCc1ccccc1)Nc1ccccn1,-,-,-,22µM,-
Cc1ccc(S(=O)(=O)N(CC(O)Cn2cnc3ccccc32)c2cccc(C)c2)cc1 (configuration not stated),.,.,.,-,.
S=C(NCCN1CCOCC1)Nc1ccc(-c2nc3ccccc3[nH]2)cc1,-,10µM,-,-,?
COc1cc(OC)c2c(-c3ccccc3)cc(=O)oc2c1C(CC(=O)N1CCCC1)c1ccc2c(c1)OCO2 (configuration not stated),-,-,-,50µM,-
CC(C)OC(=O)CCNC(=O)c1ccc(Cl)cc1Cl,.,.,.,-,.
CCN1CCC(N(Cc2ccco2)C(=O)Nc2cc(Cl)ccc2C(=O)OC)CC1,.,.,.,6.31µM,.
O=C(CSc1nc2cc(Cl)ccc2o1)Nc1ccc(N2CCOCC2)cc1,-,.,-,-,-
COc1ccc(N2CCN(CC(O)COc3ccc(C)c(C)c3)CC2)cc1 (configuration not stated),-,-,-,?,?
C=CCNCc1ccc(-c2cccc(Cl)c2C)o1,.,.,.,-,.
Cc1cccc([C@H]2[C@@H]3C=CCC[C@@H]3C(=O)N2Cc2ccccc2)c1,-,-,-,28µM,-
COc1ccc(CN2CCN(Cc3c[nH]c4ccccc34)CC2)cc1,-,-,-,0.71µM,-
CCOC(=O)C(C)Oc1cccc2c(=O)n(CC(=O)NCc3ccc(F)cc3)ccc12 (configuration not stated),-,0.316µM,-,-,-
CCCCOCCCNC(=O)c1c(C)noc1-c1ccc(OC(F)(F)F)cc1,.,.,.,-,.
CC(=O)c1ccc(NC(=S)NCCc2ccc(Cl)cc2)cc1,.,.,.,50.1µM,.
CC(C)Nc1nc(C(=O)Nc2ccc3[nH]ccc3c2)cs1,.,.,.,-,.
COc1ccc(S(=O)(=O)Oc2ccc3c(c2)O/C(=C\c2ccc(C(C)(C)C)cc2)C3=O)cc1,.,.,.,-,.
C/C(=N\NC(=O)c1ccn(C)n1)c1cccc(NC(=O)c2ccc(C)s2)c1,-,-,-,-,-
COc1cccc(C(=O)NC(=S)Nc2ccc(N(C)C)cc2)c1,-[9.22 µM],-,-,44.7µM,-
Cc1ccc(NC(=O)c2cc(-c3ccc[nH]3)n[nH]2)cc1F,.,.,.,10µM,.
SMILES,Nrf2 activator,uPA generation,IL-2 act,12-LOX inh,a7 integrin act
S=c1sc2c(s1)SCCCS2,.,.,.,32µM,.
O=S1(=O)Nc2c(ccc3cccnc23)-c2ccccc21,7.1µM,?,-,.,-
CC(C)(C)c1cnc([C@@H]2COCCN2CC2CC2)[nH]1,.,.,.,-,.
COCc1nc(C2CCN(C(=O)c3ccnn3C)C2)no1 (configuration not stated),.,.,.,-,.
O=C(Cn1[nH]c(=O)c2ccccc2c1=O)NCCN1C(=O)S/C(=C\c2ccccc2)C1=O,13µM,-,-,-,-
CN(C)c1ccc(C(=O)C(=O)c2ccccc2)cc1,-,-,-,-,-
NC(=S)N/N=C/c1ccc(-c2cc(Cl)cc(Cl)c2)o1,-,-,-,39.8µM,-
Cc1cccc(C(=O)N2CCC(OC3CCN(C)CC3)CC2)c1,.,.,.,-,.
CCC1(N2CCN(S(=O)(=O)c3ccc4c(c3)CCCC4)CC2)CCN(C(=O)C(C)C)C1 (configuration not stated),.,.,.,22.4µM,.
Cc1cccc(CC(=O)N2CCC(c3n[nH]c(=O)n3Cc3ccc(F)cc3)CC2)c1,.,.,.,-,.
O=C(Nc1cccc(S(=O)(=O)NC2=NCCC2)c1)c1cc(-c2ccco2)nc2ccccc12,10µM,-,-,?,-
Nc1c(C(=O)N/N=C/c2ccccc2Cl)oc2nc(-c3ccccc3)cc(-c3ccco3)c12,-,-,-,-,-
C/C(=C\C(=O)c1ccccc1)Nc1ccc(Br)c(Cl)c1,-,-,-,?,11.2µM
Cc1cc(C)nc(NCC(O)CNc2ccccc2Cl)n1 (configuration not stated),-,-,-,40µM,-
